Structures are written as SMILES. About 83,000 compounds went through this panel and 20% of them were active in at least one assay; those are over-represented in the sample as a whole.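 The test compound was applied at a single concentration to cells in 96-well plates for 48 hours, and percent growth was recorded.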 The source made the active and inactive calls. How the source made its calls: active means growth percent below 10; inactive means the rest.

One experiment concerns CAKI-1 renal. The experiment can be described thus: NCI-60 one-dose screen, 48 h (100 = growth as untreated, 0 = no growth, -100 = all killed). As to conditions: 10 µM unless noted.
`NS(=O)(=O)c1ccc(-n2cc(-c3cccc(NC(=O)c4cc(N5CCOCC5)cc(C(F)(F)F)c4)c3)nn2)cc1`: the growth was 57% (inactive).
Still for that read-out and setting: under `COc1cc(-c2ccc(/C=N/NC(=O)c3[nH]c4ccc(Br)cc4c3-c3ccccc3)o2)cc(OC)c1OC` stands 74.5% (inactive); under `COc1ccc(NC(=O)Cn2c3c(sc2=O)[C@H]2[C@@H](O)[C@@H](O)[C@H](O)[C@@H]2CS3)cc1`, 97.2% (inactive).
Still for that read-out and setting: under `N#Cc1c(-c2ccccc2Cl)cc(-c2c[nH]c3ccccc23)[nH]c1=O` stands 55.5% (inactive); under `COc1ccc(C(=O)/C=C/c2cccc(Cl)c2Cl)cc1S(N)(=O)=O`, -5.88% (active); under `CNC(=O)c1cccc(NC(=O)c2ccc3c(c2)nnn3/C(C#N)=C/c2ccccn2)c1`, 25.7% (inactive).
On the same count and under the same terms, then `O=C(Cn1c2c(sc1=O)[C@H]1[C@@H](O)[C@@H](O)[C@H](O)[C@@H]1CS2)N1CCOCC1`, with 94.7% (inactive).
Turning to `C#C[C@]1(O)CC[C@H]2[C@@H]3CC=C4c5sc(-c6ccc(O)c(O)c6)nc5CC[C@]4(C)[C@H]3CC[C@@]21C`, the growth was -51.2% (active).
With `NS(=O)(=O)c1ccc(-n2cc(-c3cccc(NC(=O)c4cc(Cl)cc(Cl)c4)c3)nn2)cc1`, the growth is 94.2% (inactive).
On to `COc1ccc(-c2nnc3ccc(N/N=C/c4ccc(C)cc4)nn23)cc1`, for which the growth is 54.6% (inactive).
Same read-out and setting: under `O=C(Nc1ccc(C(F)(F)F)cc1)Nc1ccc2oc(=O)ccc2c1` stands 22.9% (inactive).
Take `CC1(C)CC[C@]2(C(=O)O)CC[C@]3(C)C(=CCC4[C@@]5(C)C[C@@H](O)[C@@H]6OC(c7ccccc7Br)OC[C@@]6(C)C5CC[C@]43C)C2C1` (stereo partly drawn): the growth was 14.6% (inactive).
In the case of `Cn1cc(-c2nnc(N)nc2-c2c[nH]c3ccccc23)c2cccnc21`, the growth is 43.2% (inactive).
The same measure, in the same setting: under `O=C(Cn1nc(-c2ccccc2)ccc1=O)N/N=C/c1ccc(N2CCOCC2)cc1` stands 90.8% (inactive); under `COc1ccc(-c2c(Nn3cnnn3)no[n+]2[O-])cc1`, 25.7% (inactive).

Another experiment deals with A498 renal. Described as above. Particulars: 10 µM unless noted.
As for `CCCCSc1nc(Nc2ccc(S(N)(=O)=O)cc2)c(C#N)c(-c2ccc(Cl)cc2)n1`, the growth was 108% (inactive).
On the same count and under the same terms, under `COc1cc(-c2cc(-c3cccc(OCC(=O)O)c3)[nH]c(=O)c2C#N)cc(OC)c1OC` stands 101% (inactive); under `NS(=O)(=O)c1ccc(-n2cc(-c3cccc(NC(=O)c4cc(N5CCOCC5)cc(C(F)(F)F)c4)c3)nn2)cc1`, 104% (inactive); under `COc1cc(-c2ccc(/C=N/NC(=O)c3[nH]c4ccc(Br)cc4c3-c3ccccc3)o2)cc(OC)c1OC`, 134% (inactive).
The same measure, in the same setting: under `COc1ccc(C2=NN(c3ccccc3)C(c3ccc(OCc4ccccc4)c(OC)c3)C2)cc1OC` (stereo not drawn) stands 118% (inactive).
On the same count and under the same terms, then `CC(C)(C)OC(=O)/C=C/c1cccc2c1C(=O)NC(C)(c1cc3cc(Cl)ccc3oc1=O)N2` (stereo not drawn), with 102% (inactive); and `O=C(Nc1ccccc1)N1CCN(c2cc(-c3cn(-c4ccccc4)nc3-c3cccc(O)c3)ccn2)CC1`, with 103% (inactive).
Consider `COc1ccc(NC(=O)Cn2c3c(sc2=O)[C@H]2[C@@H](O)[C@@H](O)[C@H](O)[C@@H]2CS3)cc1`, for which the growth is 111% (inactive).
Still for that read-out and setting: then `N#Cc1c(-c2ccccc2Cl)cc(-c2c[nH]c3ccccc23)[nH]c1=O`, with 116% (inactive).
Still for that read-out and setting: then `COc1ccc(C(=O)/C=C/c2cccc(Cl)c2Cl)cc1S(N)(=O)=O`, with 94.9% (inactive); and `CNC(=O)c1cccc(NC(=O)c2ccc3c(c2)nnn3/C(C#N)=C/c2ccccn2)c1`, with 115% (inactive).
Take `COc1c(F)ccc(C(=O)Nc2ccc3nc(NC(=O)C4CCCN(S(=O)(=O)c5ccc(C#N)cc5)C4)sc3c2)c1F` (stereo not drawn): the growth is 101% (inactive).
Same read-out and setting: then `O=C(Cn1c2c(sc1=O)[C@H]1[C@@H](O)[C@@H](O)[C@H](O)[C@@H]1CS2)N1CCOCC1`, with 99.3% (inactive).
Same read-out and setting: then `Nc1nc(-c2ccccc2)c(N=Nc2ccc([N+](=O)[O-])cc2Cl)s1`, with 73.6% (inactive); and `C=Cn1cc(C(=O)O)c(=O)c2cc(F)c(N3CCN(c4nccc(-c5nccs5)n4)CC3)cc21`, with -21.4% (active); and `C/C(=N\N=C1/C(=O)Nc2ccc(Cl)cc21)c1ccc2c(c1)Nc1ccccc1S2`, with 23.7% (inactive).
Take `CC1=C(C(=O)c2ccccc2)C(c2cccc3ccccc23)n2c(nc3ccccc32)N1` (stereo not drawn): the growth was 153% (inactive).
For `C#C[C@]1(O)CC[C@H]2[C@@H]3CC=C4c5sc(-c6ccc(O)c(O)c6)nc5CC[C@]4(C)[C@H]3CC[C@@]21C`, the growth was -88.5% (active).
The same measure, in the same setting: then `NS(=O)(=O)c1ccc(-n2cc(-c3cccc(NC(=O)c4cc(Cl)cc(Cl)c4)c3)nn2)cc1`, with 135% (inactive); and `COc1ccc(-c2nnc3ccc(N/N=C/c4ccc(C)cc4)nn23)cc1`, with 109% (inactive); and `O=C(Nc1ccc(C(F)(F)F)cc1)Nc1ccc2oc(=O)ccc2c1`, with 27.4% (inactive).
Consider `O=c1[nH]c(=O)c2c(-c3cc4ccccc4oc3=O)ccnc2[nH]1`, for which the growth is 148% (inactive).
Same read-out and setting: then `CC1(C)CC[C@]2(C(=O)O)CC[C@]3(C)C(=CCC4[C@@]5(C)C[C@@H](O)[C@@H]6OC(c7ccccc7Br)OC[C@@]6(C)C5CC[C@]43C)C2C1` (stereo partly drawn), with 23.7% (inactive); and `COc1cc(-c2nc3ccc(C)cc3[nH]2)ccc1OCc1nnc(-c2ccc(Br)cc2)o1`, with 89.3% (inactive).
Same read-out and setting: under `Clc1cccc(N/N=C/c2c[nH]c3ccc(Br)cc23)n1` stands 79.9% (inactive); under `Cn1cc(-c2cc3nc(-c4cn(C)c5ncccc45)cc(N)n3n2)c2cc(Cl)ccc21`, -75.9% (active).
The same measure, in the same setting: under `Cn1cc(-c2nnc(N)nc2-c2c[nH]c3ccccc23)c2cccnc21` stands 86.4% (inactive); under `Cc1ccc([C@H]2C(C(=O)c3ccc(Cl)cc3)C3(N[C@@H]2c2ccccc2)C(=O)Nc2ccccc23)cc1` (stereo partly drawn), 75.5% (inactive).
With `O=C(Cn1nc(-c2ccccc2)ccc1=O)N/N=C/c1ccc(N2CCOCC2)cc1`, the growth is 84% (inactive).
For the molecule `COc1cc2c(c(OC)c1OC)C(=O)CC(c1cccc(NC(=O)c3cccc([N+](=O)[O-])c3)c1)O2` (stereo not drawn), the growth is 91.2% (inactive).
On the same count and under the same terms, then `COc1ccc2[nH]cc(-c3nnc(N)nc3-c3c[nH]c4ncc(Br)cc34)c2c1`, with 87.7% (inactive); and `CC(C)c1ccc2c(N)c(C(=O)Nc3ccc(C(F)(F)F)cn3)sc2n1`, with 115% (inactive); and `C=C1CC[C@@H]2[C@]3(C)COC(c4ccco4)O[C@@H]3CC[C@@]2(C)[C@@H]1C/C=C1/C(=O)OCC1OC(C)=O` (stereo partly drawn), with 129% (inactive).
`CCN(CC)c1ccc(/C=N/Nc2nc(-c3ccc(Br)cc3)cs2)c(O)c1`: the growth was 102% (inactive).
On the same count and under the same terms, under `N=C1N=C(SCc2nc3ccccc3[nH]2)NC(=O)/C1=C/c1ccc(Cl)cc1` stands 122% (inactive); under `COc1ccc(-c2c(Nn3cnnn3)no[n+]2[O-])cc1`, 63.9% (inactive); under `CN(C)c1nc(NCCNS(=O)(=O)c2ccc(C(=O)/C=C/c3ccc(F)cc3)cc2)nc(Nc2ccc(F)cc2)n1`, 9.88% (active).
With `N/C(=N\c1nc2ccccc2s1)NC(=O)Nc1ccc(Cl)cc1Cl`, the growth is -84.6% (active).
